{"source": "PubChem BioAssay (NCI)", "note": "Compounds without any hit were thinned out: in the full panel of roughly 83,000, 20% have a hit.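 Interpretation: 100, growth as untreated; towards 0, rising growth inhibition; 0, no net growth; 0 to -100, cell death. Compounds scoring below 10 were considered active.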 Values without a mark were called inactive. The source made the active and inactive calls.", "data": [{"system": "OVCAR-3 ovarian", "experiment": "NCI-60 one-dose screen, 48 h (100 = growth as untreated, 0 = no growth, -100 = all killed)", "settings": "10 µM unless noted", "method": "Growth inhibition of the OVCAR-3 human tumor cell line is measured as a screen for anti-cancer activity. Cells are grown in 96 well plates and exposed to the test compound for 48 hours. Compounds are tested at a single concentration, which is 10^-5 M for most compounds. The reported endpoint is percent growth (GI% or GIPRCNT), where numbers from 0 - 100% represent growth inhibition, and numbers from -100% - 0 represent cell death. For example, a value of 40 represents 60% growth inhibition. A value of 0 means no net growth occurred over the course of the experiment. A value of -40 indicates 40% of cells at the beginning of the experiment died by the end of the experiment. A value of -100 means all cells are dead at the end of the experiment.\nNCI-60 Human Tumor Cell Lines Screen was performed using the standard one-dose NCI protocol, which is described in more detail at https://dtp.cancer.gov/discovery_development/nci-60/default.htm.\nCompounds with GIPRCNT values below 10 were considered active. Activity score was based on GIPRCNT using the following formula: […]\nScore is 0 for GIPRCNT values of 100 or above, 50 for GIPRCNT values of 0, and 100 for GIPRCNT values of -100.", "values": [{"smiles": "NNC(=S)N1N=C(c2cc3ccccc3o2)CC1c1c[nH]c2ccccc12", "note": "(stereo not given)", "growth": "20%"}, {"smiles": "COc1ccc(Cn2cc3c(c2-c2ccc(O)cc2)CCc2cnoc2-3)cc1", "growth": "-14.7% (active)"}, {"smiles": "COC(=O)c1ccc2[nH]c(O)c(C(=Nc3ccc(N(C)C(=O)CN4CCN(C)CC4)cc3)c3ccc4c(c3)OCO4)c2c1", "growth": "10.9%"}, {"smiles": "CC[n+]1c(C)ccc2cc(C)ccc21", "growth": "104%"}, {"smiles": "Cc1cc2cn3c4ccc(O)cc4[nH]c(=O)c3c2cc1C", "growth": "-34.9% (active)"}, {"smiles": "Nc1nc2c(c3ncncc13)C(c1cccc(C(F)(F)F)c1)Cc1ncncc1-2", "note": "(stereo not given)", "growth": "2.43% (active)"}, {"smiles": "COc1cccc2c1n([O-])c1cccc(OC)c1[n+]2=O", "growth": "164%"}, {"smiles": "NCCCOc1cc2ccccc2cc1C(=O)Nc1ccc(Cl)cc1OC(=O)c1cc2ccccc2cc1OCCCN", "growth": "-99.1% (active)"}, {"smiles": "O=S(=O)(O)c1ccc2c(c1)Sc1cc(S(=O)(=O)O)ccc1O2", "growth": "122%"}, {"smiles": "O=C(N/N=C\\c1ccc(Cl)cc1)C(=O)N/N=C\\c1ccc(Cl)cc1", "growth": "123%"}, {"smiles": "O=C1Nc2c(c(=O)n(-c3ccccc3)c3ccccc23)C(c2ccc(Cl)cc2)N1", "note": "(stereo not given)", "growth": "106%"}, {"smiles": "O=C(O)COc1ccc([N+](=O)[O-])cc1Cl", "growth": "123%"}, {"smiles": "CC(=O)Nc1nc(C)c(C(=O)NNS(=O)(=O)c2ccccc2)s1", "growth": "136%"}, {"smiles": "CCCCCCCCCCC(C[N+](C)(C)C/C=C/c1ccccc1)C(O)c1ccccc1", "note": "(stereo not given)", "growth": "-50.7% (active)"}, {"smiles": "C/C=C(/C)C(=O)OC1C=C(CO)C(=O)C(OC(=O)C(C)(O)C(C)Cl)C1C(C)C", "note": "(stereo not given)", "growth": "-41.4% (active)"}, {"smiles": "O=C1C(Cl)=C(SC2=NCCN2)C(=O)c2ccccc21", "growth": "46.8%"}, {"smiles": "CCCCCCCCc1ccc(OCCOCC[N+](C)(C)CC)cc1", "note": "(tested in a mixture with another compound)", "growth": "20.6%"}, {"smiles": "COc1cc2cn3c4ccc(O)cc4[nH]c(=O)c3c2cc1OC", "growth": "-13.9% (active)"}, {"smiles": "O=C(Nc1cccc(Cn2c(=O)[nH]c3ccc(Oc4ncccn4)cc3c2=O)c1)c1cccc(F)c1", "growth": "84.1%"}, {"smiles": "O=C(/C(Br)=C/c1ccccc1)c1ccccc1", "growth": "-31.5% (active)"}, {"smiles": "COC(=O)c1ccc2[nH]c(O)c(C(=Nc3ccc(N(C)C(=O)CN4CCN(C)CC4)cc3)c3ccc(N)cc3)c2c1", "growth": "96.2%"}, {"smiles": "CC[C@H](Nc1ncnc2nc[nH]c12)c1nc2cccc(NCc3ccc(C(=O)NO)nc3)c2c(=O)n1-c1ccccc1", "growth": "41.5%"}, {"smiles": "O=C(CBr)OCc1ccc([N+](=O)[O-])o1", "growth": "104%"}, {"smiles": "COC(=O)c1c[n+]([O-])ccc1OC", "growth": "113%"}, {"smiles": "CCS(=O)(=O)OCCO[C@H]1Cc2cc3ccc(=O)oc3cc2OC1(C)C", "growth": "108%"}, {"smiles": "O=c1c(N=Nc2nccs2)c(-c2ccccc2)[nH]n1-c1nc(-c2ccccc2)cs1", "growth": "31.6%"}, {"smiles": "CCCCCN1CCN(C(CC(=O)c2ccccc2)C(=O)c2ccccc2)CC1", "note": "(stereo not given)", "growth": "55.3%"}, {"smiles": "NC(N)=Nc1ccc(/C=C2\\C=Cc3ccccc32)cc1", "growth": "72.9%"}, {"smiles": "COc1cc(OC)c(NC(=O)n2ncc3cc(Nc4ncnc5ccccc45)ccc32)cc1Cl", "growth": "91.3%"}, {"smiles": "C/C=C/C/C=C/[C@H](C)C[C@H](O)[C@@H]1C[C@@H]2O[C@H]2/C=C/[C@@H]2OC(C)(C)O[C@H]2/C=C/C[C@H](C)CC(=O)O1", "growth": "21.5%"}, {"smiles": "O=C(N/N=C\\c1ccc(-c2ccc(Br)cc2)o1)c1cc2oc(-c3cccc(C(F)(F)F)c3)cc2[nH]1", "growth": "101%"}, {"smiles": "Oc1ccccc1/C=N/N=C/c1c(O)ccc2ccccc12", "growth": "80.5%"}, {"smiles": "COC(=O)c1ccc2[nH]c(O)c(C(=Nc3ccc(N(C)C(=O)CN4CCN(C)CC4)cc3)c3cccc(OC)c3)c2c1", "growth": "10.5%"}, {"smiles": "CCOc1ccc2nc3ccc(Cl)cc3nc2c1", "growth": "110%"}, {"smiles": "CC(O)CN(CCO)CCN(CCO)CC(C)O", "note": "(stereo not given)", "growth": "112%"}, {"smiles": "Cc1ccc2c(c1)C(=O)CCS2", "growth": "115%"}, {"smiles": "CC(C)(C)c1ccc(OCCOC(=O)CBr)cc1", "growth": "101%"}, {"smiles": "COc1ccc(-c2nc(N)n(C(=S)Nc3ccccc3)n2)cc1", "growth": "103%"}, {"smiles": "CC1(C)CC(=O)C2=C(C1)Oc1nc(N)c(C#N)c(N)c1C2c1ccc(F)cc1", "note": "(stereo not given)", "growth": "121%"}, {"smiles": "COc1cc(/C=C/C(=O)c2ccc(F)cc2)ccc1OCCCCOc1cc2c(cc1OC)C(=O)N1CCCC1C=N2", "note": "(stereo not given)", "growth": "-28.8% (active)"}]}]}
